# Most compounds without a hit are left out; they make up all but 21% or so of the library.
# DRD3 antagonist: blocks the human D3 dopamine receptor. P35462. D3R cells, DiscoveRx beta-arrestin luminescence, antagonist mode; hits give low values. max response, negative = inhibition, %. 360,000 compounds, 2.5% hits. AID 652054; in the data active = max response below about -50%; inconclusive = no clear call, values can overlap the other calls; also: % is scaled to controls: 0 for no effect and ±100 for the full control effect
# Target sequence (P35462 whole entry, looked up): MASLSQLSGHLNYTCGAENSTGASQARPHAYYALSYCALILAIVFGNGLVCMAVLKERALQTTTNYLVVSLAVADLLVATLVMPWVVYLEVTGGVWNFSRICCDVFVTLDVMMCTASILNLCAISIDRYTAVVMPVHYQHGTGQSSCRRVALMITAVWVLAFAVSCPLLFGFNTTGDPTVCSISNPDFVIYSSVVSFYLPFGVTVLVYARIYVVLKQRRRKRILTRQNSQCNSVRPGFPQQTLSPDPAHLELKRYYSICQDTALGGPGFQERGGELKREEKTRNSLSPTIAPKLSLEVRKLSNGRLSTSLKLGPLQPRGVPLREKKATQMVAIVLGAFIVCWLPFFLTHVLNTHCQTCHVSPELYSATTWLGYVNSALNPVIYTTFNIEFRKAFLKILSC
#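 Cells expressing the human receptor were seeded at 1500 cells/well, incubated overnight at 37 degrees C in 5% CO2, then exposed to library compounds with dopamine controls for 90 minutes at 37 degrees C before luminescent detection.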
# IL1B secr inh: inhibitors of inflammasome signaling (IL-1 beta secretion). THP-1 LPS/ATP IL-1B secretion, AlphaLISA, 16 h; hits give low values. activity change, % at 57.5 µM. 360,000 compounds, 4.7% hits; in the data active = activity change below about -50%; inconclusive = mostly about -30% to -49%; also: % is scaled to controls: 0 for no effect and ±100 for the full control effect
#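 Secreted IL-1B measured by AlphaLISA bead assay after 16 h compound exposure of THP-1 cells; compounds (final up to 57.5 uM) added 1 h before LPS (250 ng/mL) and ATP (1.25 mM) stimulation; lower signal means less secretion.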
# DT40 TDP1 CPT: DT40-hTDP1 cell growth loss with CPT; chicken DT40 Tdp1-/-;hTDP1 cells + 20 nM CPT, ATP luminescence, 48 h; Potency, µM (top dose mostly 46.2 µM), for the others: top-dose activity change, negative = growth inhibition, usual class: inhibitors; 420,000 compounds, 12% hits; AID 686979; also: potency is read from the fitted curve at half-maximal effect; % is scaled to controls: 0 for no effect and ±100 for the full control effect; nearly all actives have a fitted effect of over 55% in size
#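 Chicken DT40 Tdp1-/- cells complemented with human TDP1, 400 cells/well, exposed to compounds plus 20 nM camptothecin for at least 48 h at 37 C; viability read as ATP content by CellTiter-Glo luminescence.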
# TDP1 cell noCPT: qHTS for Inhibitors of human tyrosyl-DNA phosphodiesterase 1 (TDP1): qHTS in cells in absence of CPT | DT40 Tdp1-/- hTDP1 cells, no CPT, ATP luminescence, 48 h | Potency, µM (titrated, usually from 46.2 µM), inactives show at the top dose activity change, negative = growth inhibition, most hits filed as inhibitors | 420,000 compounds, 15% hits | AID 686978, 2013; also: potency is read from the fitted curve at half-maximal effect; % is scaled to controls: 0 for no effect and ±100 for the full control effect; nearly all actives have a fitted effect of over 55% in size
#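 Chicken DT40 Tdp1-/- cells stably complemented with human TDP1 were seeded at 400 cells/well with DMSO in place of 20 nM camptothecin. After compound pinning, cells grew at least 48 hr at 37 °C; viability read by CellTiter-Glo luminescence.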
# ClpP mod: qHTS Assay for Activators of ClpP. ATP-dependent Clp protease proteolytic subunit (Bacillus subtilis (strain 168)), P80244. purified B. subtilis ClpP, FRET peptide cleavage, 20 min. Potency, µM (series often up to 57.5 µM), for inactives: top-dose activity change, negative = active. 340,000 compounds, 1.9% hits. AID 651965, 2013; active = well fitted falling curve with a large enough effect; inconclusive = small, poorly fitted or top-dose-only effect; inactive = no such curve, though single readings can be large or run the other way; also: potency is read from the fitted curve at half-maximal effect; the source files actives as falling curves though it sought activators and does not explain the sign; nearly all actives have a fitted effect of over 65% in size
# Target sequence (P80244 whole entry, looked up): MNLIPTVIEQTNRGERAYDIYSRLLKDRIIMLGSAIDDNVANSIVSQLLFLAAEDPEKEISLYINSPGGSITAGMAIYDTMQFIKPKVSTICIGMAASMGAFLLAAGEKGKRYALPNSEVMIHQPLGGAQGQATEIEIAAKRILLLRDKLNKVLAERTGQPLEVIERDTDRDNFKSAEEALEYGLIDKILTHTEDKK
#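 Purified B. subtilis ClpP, 10 microg/mL final in Tris/HCl pH8 with KCl, BSA, glycerol and Tween-20, cleaved an Abz/nitrotyrosine-quenched decapeptide. Fluorescence (ex 320, em 430) was read at 0 and 20 min at room temperature. Delta was normalized to 5.8 microM ADEP and DMSO/no-enzyme controls.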
# DRD3 agonist: agonists of human D3 dopamine receptor; max activation, %; D3R DiscoveRx beta-arrestin cells, luminescence, 90 min; P35462; 410,000 compounds, 0.58% hits; in the data active = max activation above about 30%; also: 0% is about no effect
#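 Agonist mode: compounds and dopamine controls were applied to plated cells for 90 min at 37 degrees C after an overnight attachment at 1500 cells/well. Luminescent read-out followed 30 - 60 minutes at room temperature with DiscoveRx detection reagent.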
# Starred values were filed as active, the others as inactive; ? = inconclusive; . = no result shown. Unless noted, calls follow the shape of the dose curve; as a rule, active = well fitted inhibition curve with a large enough effect; inconclusive = small, poorly fitted or top-dose-only effect; inactive = flat fitted curve, though single readings scatter.
SMILES,DRD3 antagonist,IL1B secr inh,DT40 TDP1 CPT,TDP1 cell noCPT,ClpP mod,DRD3 agonist
O=C(C[C@H]1CC[C@@H]2[C@H](COC[C@H](O)CN2Cc2cccc(C(F)(F)F)c2)O1)NCCc1ccccc1,11.2,-16.2,20.6µM*,13µM*,-3.9%,-0.7
Cc1cc(NC(=O)CSc2nc3c([nH]c4ccccc43)c(=O)n2-c2cccc(Cl)c2)no1,.,.,?,?,-18.9%,1.4
CCCCNC(=O)[C@@H]1CC=C[C@@H]2CCN(Cc3ccc(OC)c(OC)c3)C(=O)[C@@H]21,.,.,?,?,1.8%,.
Cc1cccn2c(=O)cc(COc3cccc(NC(=O)COc4ccccc4)c3)nc12,.,.,?,?,21.5%,-17.1
CCCCC(CC(O)COCCC)C(=O)NN (configuration not stated),1.6,0.0,24.4%,-3.5%,.,1.2
COc1cc(OC)cc(C(=O)NCC(C)NC(=O)c2cc(OC)cc(OC)c2)c1 (configuration not stated),0.3,3.4,29.5%,-25.9%,.,1.6
Nc1nc(=S)c2ncn(C3CCCCC3)c2[nH]1,-7.6,-4.0,-10.6%,-8.0%,.,-2.8
CCc1cccc2c(C(=O)C(NC(C)CC)c3ccccc3)c[nH]c12 (configuration not stated),-25.5,-18.0,?,23.1µM*,.,-14.4
CSc1nsc(SC)c1NC(=O)Nc1ccccn1,-15.9,1.3,16.4µM*,?,-0.8%,-0.1
Oc1ccc(CCc2ccccn2)cc1,6.2,5.5,?,-12.7%,-1.7%,3.1
COc1ccc(C(CCN(Cc2ccc(OC)c(OC)c2)C(C)=O)c2ccccc2)cc1 (configuration not stated),-6.7,?,20.6µM*,20.6µM*,-23.2%,1.6
COC(=O)[C@@]12CCCCN1[C@H](c1ccc(-c3ccc(F)cc3)cc1)[C@H]1C(=O)N(C)C(=O)[C@H]12,1.3,-13.8,?,23.1µM*,-2.5%,-19.6
COc1cccc(-c2cc3nc(NCCN4CCCC4)n(C)c(=O)c3s2)c1,5.7,?,?,23.1µM*,?,-6.3
O=C1CN(C(=O)COC(=O)c2ccccc2NCc2ccco2)c2ccccc2N1,44.7,-0.5,-21.5%,-3.0%,25.1µM*,0.6
CC(=O)Nc1ccc(S(=O)(=O)Nc2ccc3[nH]c(=O)[nH]c3c2)cc1,3.2,-2.3,4.4%,-3.1%,.,-15.9
c1csc(-c2ccc(N3CCOCC3)nn2)c1,-0.7,-12.9,?,8.2µM*,?,-3.6
CCn1ccc2cc(S(=O)(=O)N3CCC(C(=O)NCCc4ccccc4)CC3)ccc21,.,.,-22.5%,-28.6%,-6.3%,0.5
CCN1c2ccccc2N(C)C1(C)c1ccccc1 (configuration not stated),-0.4,5.0,3.66µM*,3.66µM*,-0.7%,-8.7
CN(C(=O)CSc1nnc(-c2cccs2)n1C1CC1)C1CCS(=O)(=O)C1 (configuration not stated),12.1,24.7,4.4%,4.7%,-13.8%,5.3
Cc1nn(-c2ccccc2)c(C)c1C(=O)OCC(=O)Nc1cccc(S(N)(=O)=O)c1,-6.5,-2.4,?,?,0.6%,4.6
O=C(NCc1c(F)cccc1F)c1cc(COc2c(F)cccc2F)on1,-6.8,-4.1,-17.9%,-24.7%,.,-7.3
CCOC(=O)N(C(=O)c1ccccc1)c1ccccc1,.,.,?,?,0.6%,.
Nc1nn(-c2ccccc2)c(N)c1N=Nc1ccccc1F,0.2,-54.5*,9.2µM*,13µM*,0.6%,-12.9
CC(=O)Nc1cccc2cc(O)ccc12,-11.2,-25.7,-2.1%,-5.3%,.,-3.0
COc1ccc(N(C(=O)c2ccco2)S(=O)(=O)c2cc(Cl)c(Cl)cc2Cl)cc1,-23.3,38.6,18.4µM*,?,-0.5%,10.5
SMILES,DRD3 antagonist,IL1B secr inh,DT40 TDP1 CPT,TDP1 cell noCPT,ClpP mod,DRD3 agonist
CC(=O)NS(=O)(=O)c1ccc(Nc2ccc([N+](=O)[O-])c3nonc23)cc1,-54.1*,0.0,-21.4%,-23.1%,-1.5%,-24.5
c1csc(C2Nc3cccc4cccc(c34)N2)c1,-69.7*,-26.7,16.4µM*,?,-11.1%,-1.6
O=C(Nc1sc2c(c1C(=O)NCc1ccccc1)CCCC2)c1cc(=O)c2ccccc2o1,.,.,-1.0%,?,-0.5%,-7.9
CC(=O)c1ccc(N2C(=O)N(Cc3cccc(C(F)(F)F)c3)c3ccccc3S2(=O)=O)cc1,.,.,16.4µM*,14.6µM*,1.7%,-1.0
CC1CN(S(=O)(=O)c2ccc(C(=O)Nc3ccccc3F)cc2)CC(C)O1 (configuration not stated),-11.8,-10.7,-15.0%,4.4%,-1.5%,1.6
Cc1cc2c(cc3c(SCc4ccccc4Cl)nnc(C)n32)o1,.,.,?,?,-8.3%,12.2
COc1ccc(CN2C(=O)C(O)(CC(=O)c3ccc4c(c3)OCO4)c3ccccc32)cc1OC (configuration not stated),3.5,20.9,6.31µM*,6.31µM*,-3.2%,35.6*
COCCNC(=O)CCC(=O)N1Cc2cccc(OC)c2Oc2ncccc21,.,.,0.6%,?,-0.7%,-1.6
O=C(CC1SC(=Nc2cccc3ccccc23)N(Cc2ccccn2)C1=O)Nc1ccccc1Br (configuration not stated),-18.9,-4.0,4.61µM*,2.31µM*,-4.0%,-10.0
Cc1cc(C)n2nc(SCc3ccc(F)cc3Cl)nc2n1,-14.8,?,-14.6%,-12.0%,-4.5%,0.9
CCOC(=O)C1CCN(CC(=O)Nc2c(C(=O)OC)[nH]c3ccc(Cl)cc23)CC1,-3.1,6.9,23.1µM*,10.3µM*,28.2µM*,13.2
CCCC(c1nnnn1Cc1ccco1)N1CCN(c2cc(Cl)ccc2C)CC1 (configuration not stated),-62.1*,-1.5,?,?,0.1%,-8.0
COc1cc(-c2coc3c(C(=O)NCc4cccc(Cl)c4)cccc23)ccc1O,-0.1,-54.5*,?,18.4µM*,-6.8%,15.9
COc1cc(NC(=O)[C@@H]2CCCN(S(=O)(=O)c3cccc4cccnc34)C2)cc(OC)c1OC,106.3,-0.3,10.3µM*,13µM*,0.7%,43.1*
CCc1ccccc1NC(=O)N1CCCc2ccccc21,19.5,6.0,-22.5%,2.1%,-0.2%,-1.8
CCNC(=O)/C(C#N)=C/c1c(N2CC(C)OC(C)C2)nc2ccccn2c1=O (configuration not stated),7.5,-3.4,-22.0%,-21.6%,-15.6%,-0.3
